In PubChem BioAssay (NCATS):
Where “and” joins values, the source holds several entries; their conditions need not be identical. Identical values can stand only once. Records with an inconclusive call do not appear. Calls of active or inactive are those of the source. Unless noted, calls follow the shape of the dose curve; as a rule, active = well fitted curve in the direction sought with a large enough effect; inconclusive = small, poorly fitted or top-dose-only effect, or another doubt; inactive = no such curve, though single readings can be large; an effect the other way counts as inactive or inconclusive.

What was measured:
[1] = qHTS assay for measurement of the activity of small molecule inhibitors on Zika virus induced Caspase-3 activity in human iPSC derived neural progenitor cells (hNPCs) (AID 1224857); also: nearly all actives have a fitted effect of over 65% in size
Summary of the method: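 Zika virus (2 FFU/cell) infection of human iPSC-derived NPCs, 6 h, following 1 h compound preincubation. Read-out: Caspase-Glo 3/7 luminescence.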

[2] = qHTS assay for measurement of the activity of small molecule inhibitors on Zika virus induced Caspase-3 activity in human astrocytoma cells (AID 1224859)
Summary of the method: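 Caspase activation in ZIKV-infected SNB-19 cells (2 FFU/cell, 6 h) measured by Caspase-Glo 3/7 luminescence after 30 min RT; compound pre-incubated 1 h; normalised to uninfected and infected controls.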

[3] = P-glycoprotein substrates identified in KB-8-5-11 adenocarcinoma cell line, qHTS therapeutic library screen (AID 1346987); also: nearly all actives have a fitted effect of over 65% in size; also: potency is read from the fitted curve at half-maximal effect
Summary of the method: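 KB-8-5-11: colchicine-selected sub-line of KB-3-1 over-expressing P-gp; assay medium lacked colchicine. 72 h drug exposure at 37 degree C, CellTiter-Glo.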

[4] = NS1 protein of Zika virus - qHTS assay to identify small molecule inhibitors in human HEK 293 cells (AID 1347053); also: nearly all actives have a fitted effect of over 55% in size; also: potency is read from the fitted curve at half-maximal effect
Summary of the method: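 HEK 293 cells pretreated with compound for 1 h, then infected with ZIKV MR766 (MOI 0.5) for 24 h at 37 C. NS1 detected by TR-FRET with two anti-NS1 antibodies; normalized to uninfected (0%) and infected (100%) wells.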

[5] = qHTS profiling of the MIPE4 collection as inhibitors of Plasmodium falciparum (DD2) proliferation (AID 743345; call rule not given here); settings: P. falciparum Dd2 in erythrocytes, SYBR Green DNA, 72 h; at 28.5 µM (top of the series) unless noted
Summary of the method: (§1)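 Erythrocytes infected with P. falciparum (0.3% parasitemia, 2.5% hematocrit) incubated with compounds 72 h at 37 C, 5% CO2. Lysis with saponin/Triton buffer containing SYBR Green I, overnight at room temperature in the dark; DNA fluorescence (485/535 nm) normalised to 0.29 uM artemisinin and DMSO.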

[6] = qHTS profiling of the MIPE4 collection as inhibitors of Plasmodium falciparum (DD2) proliferation (Rep 2) (AID 743346; call rule not given here); settings: P. falciparum Dd2 in erythrocytes, SYBR Green DNA, 72 h; at 28.5 µM (top of the series) unless noted
Summary of the method: as §1

[7] = qHTS profiling of the MIPE4 collection as inhibitors of Plasmodium falciparum (HB3) proliferation (AID 743347; call rule not given here); settings: P. falciparum HB3 in erythrocytes, SYBR Green DNA, 72 h; at 28.5 µM (top of the series) unless noted
Summary of the method: as §1

CC(=O)OCC[N+](C)(C)C
inactive: Potency [1] | outcome [2] | Potency [3] | Potency [4]

Cc1ccccc1C(=O)N1CC/C(=N\OS(=O)(=O)O)c2ccc(Cl)cc21
inactive: Potency [1] | outcome [2] | Potency [3] | Potency [4]

O=C1NCCN1CCN1CCC(c2cn(-c3ccc(F)cc3)c3ccc(Cl)cc23)CC1
inactive: Potency [1] | outcome [2]
active: Potency [3] 18.4 µM and 20.6 µM | Potency [4] 7.08 µM

CCCCCC1Nc2cc(C(F)(F)F)c(S(N)(=O)=O)cc2S(=O)(=O)N1 (centres undefined)
inactive: Potency [1] | outcome [2] | Potency [3] | Potency [4]

O=C(O)c1[nH]n(-c2ccc(S(=O)(=O)O)cc2)c(=O)c1N=Nc1ccc(S(=O)(=O)O)cc1
inactive: Potency [1] | outcome [2] | Potency [3] | Potency [4]

OCCCc1ccccc1
inactive: Potency [1] | outcome [2] | Potency [3] | Potency [4]

O=C(NO)c1ccccc1
inactive: Potency [1] | outcome [2] | Potency [3] | Potency [4]

CC(=O)Nc1ccc(S(=O)(=O)Nc2cc(C)on2)cc1
inactive: Potency [1] | outcome [2] | Potency [3] | Potency [4]

CCc1cc(S(=O)(=O)O)c2cc(C(C)C)cccc1-2
inactive: Potency [1] | outcome [2] | Potency [3] | Potency [4]

CC(CCc1ccc2c(c1)OCO2)NN (centres undefined)
inactive: Potency [1] | outcome [2] | Potency [3] | Potency [4]

CCCC(=O)c1cc(O)c(O)cc1O
inactive: Potency [1] | outcome [2] | Potency [3] | Potency [4]

O=C(O)Cc1ccc(OCCNC[C@H](O)c2ccccc2)cc1
inactive: Potency [1] | outcome [2] | Potency [3] | Potency [4]

Nc1cccc2c(N)cccc12
inactive: Potency [1] | outcome [2] | Potency [3] | Potency [4]

Cc1ncc(CO)c(CO)c1O
inactive: Potency [1] | outcome [2] | Potency [3] | Potency [4]

O=C(Nc1ccc(Cl)cc1)Nc1ccc(Cl)c(Cl)c1
inactive: Potency [1] | outcome [2] | Potency [4]
active: Potency [3] 6.51 µM

CCCC(=O)O[C@]1(C(=O)COC(=O)CC)CC[C@H]2[C@@H]3CCC4=CC(=O)CC[C@]4(C)[C@H]3[C@@H](O)C[C@@]21C
inactive: Potency [1] | outcome [2] | Potency [3] | Potency [4]

C[C@H](CN1CCCC1)C(=O)c1ccc(C(F)(F)F)cc1
inactive: Potency [1] | outcome [2] | Potency [3] | Potency [4]

Oc1ccccc1
inactive: Potency [1] | outcome [2] | Potency [3] | Potency [4]

Cc1cccc(C)c1NC(=O)c1cc(S(N)(=O)=O)c(Cl)cc1O
inactive: Potency [1] | outcome [2] | Potency [3] | Potency [4]

O=C(O)CNC(=O)CNC(=O)CNC(=O)CSC(=O)c1ccccc1
inactive: Potency [1] | outcome [2] | Potency [3] | Potency [4]

O=C(O)c1ccccc1S
inactive: Potency [1] | outcome [2] | Potency [3] | Potency [4]

OCc1c[nH]c2ccccc12
inactive: Potency [1] | outcome [2] | Potency [3] | Potency [4]

O=S(=O)(O)c1ccc2nc(-c3ccccc3)[nH]c2c1
inactive: Potency [1] | outcome [2] | Potency [3] | Potency [4]

Cc1ccc(O)cc1
inactive: Potency [1] | outcome [2] | Potency [3] | Potency [4]

CC(=O)N[C@@H](CCC(N)=O)C(=O)O
inactive: Potency [1] | outcome [2] | Potency [3] | Potency [4]

CN1C(=O)c2ccccc2C1=O
inactive: Potency [1] | outcome [2] | Potency [3] | Potency [4]

COC(=O)C1=C(C)NC(C)=C(C(=O)OCCc2ccc(N3CCN(C(c4ccccc4)c4ccccc4)CC3)cc2)C1c1cccc([N+](=O)[O-])c1 (centres undefined)
inactive: Potency [1] | outcome [2] | Potency [4]

Clc1ccc2c(c1)Nc1ccccc1S2
inactive: Potency [1] | outcome [2] | Potency [4]

CN1CCN(N)CC1
inactive: Potency [1] | outcome [2] | Potency [4]

COCCOCC(OC)OC
inactive: Potency [1] | outcome [2] | Potency [4]

NS(=O)(=O)c1cc(C(=O)NN2C[C@H]3[C@H]4CCC(C4)[C@H]3C2)ccc1Cl
inactive: Potency [1] | outcome [2] | Potency [4]

CC(C)OC(=O)c1cc2c(OCC(O)CNC(C)(C)C)cccc2[nH]1 (centres undefined)
inactive: Potency [1] | outcome [2] | Potency [3] | Potency [4]

C=C(C)C(=O)OCC(O)CO (centres undefined)
inactive: Potency [1] | outcome [2] | Potency [4]

CO/N=C(/C(=O)N[C@@H]1C(=O)N2C(C(=O)OCOC(=O)C(C)(C)C)=C(C)CS[C@H]12)c1csc(N)n1
inactive: Potency [1] | outcome [2] | Potency [3] | Potency [4]

C#CC(C)(CC)OC(=O)c1ccccc1C(=O)O (centres undefined)
inactive: Potency [1] | outcome [2] | Potency [4]

CC(C)(C)C(=O)OCOC(=O)C1N2C(=O)CC2S(=O)(=O)C1(C)C (centres undefined)
inactive: Potency [1] | outcome [2] | Potency [3] | Potency [4]

Nc1ccc(O)cc1
inactive: Potency [1] | outcome [2] | Potency [3] | Potency [4]

C[C@]12CCC(=O)C=C1CC[C@@H]1[C@@H]2[C@@H](O)C[C@@]2(C)[C@H]1CC[C@]2(O)C(=O)COC(=O)CCC(=O)O
inactive: Potency [1] | outcome [2] | Potency [3] | Potency [4]

CC(NCCC(c1ccccc1)c1ccccc1)c1ccccc1 (centres undefined)
3.07%: growth, % of control [7]
16.7%: parasite growth, % of control (lower = inhibition) [6]
active: Potency [3] 16.4 µM
inactive: Potency [1] | outcome [2]
9.26%: parasite growth remaining, % of DMSO control (lower = more inhibition) [5]

CCCCN(CCN(CCCC)C(=O)N1CCOCC1)C(=O)N1CCOCC1
inactive: Potency [1] | outcome [2] | Potency [4]
